Experimental data as given in PubChem BioAssay AID1159580 (chemical genetic matrix, 2015).
Values joined by “and” are separate entries in the source; they are usually repeats but may differ in a detail not shown here. Identical values can stand only once. Hit rate of the full screen: of about 5,500 compounds, about 2,000 (36%) were called active. Inconclusive results (about 18%) are left out. Rule as the data show it: active = normalized growth mostly below about 0.91 (no sharp cut-off); inconclusive = no clear call, values can overlap the other calls; inactive = mostly above about 0.92. The list shows a part of the results.

Test: chemical genetic growth profiling, strain panel (AID 1159580);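 also: tested at 20 µM; growth read once vehicle control cultures reached saturation at 30 °C; 1 = growth at the plate median or of vehicle wells; lower values mean less growth of the strain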
Conditions: S. cerevisiae deletion strains, growth OD

Measured: normalized growth

NNc1nncc2ccccc12
inactive: locus YAL013W, strain DEP1, hits give low values 1.01 | locus YAL021C, strain ccr4, hits give low values 0.991 | locus YAL026C, strain drs2, hits give low values 0.973 | locus YAL030W, strain snc1, hits give low values 1 | locus YAL040C, strain CLN3, hits give low values 0.995 | locus YBL061C, strain skt5, hits give low values 0.993 | locus YBR009C, strain hhf1, hits give low values 0.983 | locus YBR021W, strain FUR4, hits give low values 0.973 | locus YBR023C, strain chs3, hits give low values 0.986 | locus YBR171W, strain sec66, hits give low values 0.997 | locus YBR229C, strain ROT2, hits give low values 1.01 | locus YBR231C, strain swc5, hits give low values 0.981 | locus YBR279W, strain paf1, hits give low values 0.996 | locus YCL011C, strain gbp2, hits give low values 0.973 | locus YCL016C, strain dcc1, hits give low values 0.969 | locus YCL029C, strain bik1, hits give low values 1 | locus YCL061C, strain MRC1 (second series), hits give low values 1 | locus YCL061C, strain MRC1, hits give low values 0.988 | locus YCL069W, strain vba3, hits give low values 1 | locus YCR088W, strain abp1, hits give low values 0.999 | locus YDL005C, strain med2, hits give low values 0.992 | locus YDL035C, strain GPR1, hits give low values 1.02 | locus YDL040C, strain nat1, hits give low values 1.01 | locus YDL074C, strain BRE1, hits give low values 0.997 | locus YDL101C, strain DUN1, hits give low values 1 | locus YDL134C, strain PPH21, hits give low values 1.01 | locus YDL185W, strain tfp1, hits give low values 0.999 | locus YDL192W, strain arf1, hits give low values 0.999 | locus YDR001C, strain nth1, hits give low values 0.997 | locus YDR069C, strain doa4, hits give low values 1.02 | locus YDR101C, strain arx1, hits give low values 1.01 | locus YDR137W, strain rgp1, hits give low values 1.02 | locus YDR150W, strain NUM1, hits give low values 1 | locus YDR159W, strain sac3, hits give low values 1.03 | locus YDR162C, strain NBP2, hits give low values 1.01 | locus YDR195W, strain ref2 1.06 | locus YDR297W, strain sur2, hits give low values 1.02 | locus YDR318W, strain mcm21, hits give low values 0.984 | locus YDR334W, strain swr1, hits give low values 0.986 | locus YDR335W, strain msn5, hits give low values 1.02 | locus YDR363W, strain ESC2, hits give low values 0.997 | locus YDR388W, hits give low values 0.993 | locus YDR392W, strain spt3, hits give low values 0.878 | locus YDR502C, strain sam2, hits give low values 0.986 | locus YEL003W, strain gim4, hits give low values 0.989 | locus YEL037C, strain rad23, hits give low values 1 | locus YEL061C, strain CIN8 (second series), hits give low values 1 | locus YEL061C, strain CIN8, hits give low values 1 | locus YER002W, strain NOP16, hits give low values 0.995 | locus YER015W, strain faa2, hits give low values 0.978 | locus YER016W, strain bim1, hits give low values 1 | locus YER110C, hits give low values 0.993 | locus YER111C, strain swi4, hits give low values 0.986 | locus YER155C, strain BEM2 (second series), hits give low values 0.947 | locus YER155C, strain BEM2, hits give low values 1.02 | locus YER167W, strain BCK2, hits give low values 1.01 | locus YFR010W, strain ubp6, hits give low values 0.985 | locus YGL078C, strain dbp3, hits give low values 0.999 | locus YGL086W, strain mad1, hits give low values 0.996 | locus YGL167C, strain pmr1, hits give low values 0.995 | locus YGL173C, strain kem1, hits give low values 0.99 | locus YGL227W, strain vid30, hits give low values 0.999 | locus YGL240W, strain doc1, hits give low values 1 | locus YGL248W, strain PDE1, hits give low values 0.99 | locus YGL253W, strain hxk2, hits give low values 1.01 | locus YGR135W, strain pre9, hits give low values 0.96 | locus YGR252W, strain gcn5, hits give low values 0.941 | locus YHR013C, strain ard1, hits give low values 0.986 | locus YHR027C, strain rpn1, hits give low values 1 | locus YHR030C, strain SLT2, hits give low values 1 and 1.02 | locus YHR079C, strain IRE1 (second series), hits give low values 0.993 | locus YHR079C, strain IRE1, hits give low values 1.01 | locus YHR094C, strain hxt1, hits give low values 0.997 | locus YHR129C, strain ARP1, hits give low values 0.997 | locus YHR142W, strain chs7, hits give low values 0.997 | locus YHR200W, strain rpn10, hits give low values 0.997 | locus YIL066C, strain RNR3, hits give low values 1 | locus YIL073C, strain SPO22, hits give low values 0.992 | locus YIL125W, strain kgd1, hits give low values 1.01 | locus YIR030C, strain dcg1, hits give low values 0.996 | locus YJL092W, strain hpr5, hits give low values 0.988 | locus YJL095W, strain BCK1 (second series), hits give low values 0.999 | locus YJL095W, strain BCK1, hits give low values 0.971 and 0.995 | locus YJL115W, strain asf1, hits give low values 0.996 | locus YJL129C, strain trk1, hits give low values 0.994 | locus YJL134W, strain LCB3, hits give low values 1 | locus YJL154C, strain vps35, hits give low values 0.998 | locus YJL164C, strain tpk1, hits give low values 0.993 | locus YJL166W, strain qcr8, hits give low values 1 | locus YJL168C, strain set2, hits give low values 0.989 | locus YJL187C, strain SWE1 (second series), hits give low values 1 | locus YJL187C, strain SWE1, hits give low values 1.01 | locus YJR043C, strain POL32, hits give low values 1
